Assay [1] is described as follows: A CellTox Green Cytotoxicity Assay to monitor cytotoxicity in HEK293 cells - 32 hour (AID 1224881). Also: nearly all actives have a fitted effect of over 40% in size. Also: potency is read from the fitted curve at half-maximal effect. Put shortly:
(§1)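 HEK293 cells, 600/well, were preincubated 5 hours and then exposed to compounds at 37 C for up to 40 hours. A cell-impermeant cyanine dye staining dead-cell DNA was read by fluorescence at 0, 8, 16, 24, 32 and 40 h time points.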

A short description of assay [2]: A CellTox Green Cytotoxicity Assay to monitor cytotoxicity in HepG2 cells - 0 hour (AID 1224882). Also: nearly all actives have a fitted effect of over 35% in size. Also: potency is read from the fitted curve at half-maximal effect. The method, boiled down:
(§2)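 HepG2 cells, 600/well, preincubated 5 h with CellTox Green dye, then exposed to Tox21 compounds in DMSO at 37 C for up to 40 h. Dead-cell DNA fluorescence read at the indicated time point.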

Assay [3] can be described thus: A CellTox Green Cytotoxicity Assay to monitor cytotoxicity in HepG2 cells - 32 hour (AID 1224883). Also: nearly all actives have a fitted effect of over 50% in size. Also: potency is read from the fitted curve at half-maximal effect. The method, boiled down: as §2
The nature of assay [4]: A CellTox Green Cytotoxicity Assay to monitor cytotoxicity in HEK293 cells - 8 hour (AID 1224884). Also: nearly all actives have a fitted effect of over 35% in size. Also: potency is read from the fitted curve at half-maximal effect. Put shortly:
as §1

A short description of assay [5]: qHTS RealTime-Glo MT Cell Viability Assay in HepG2 cells - 16 hour (AID 1224885). Also: nearly all actives have a fitted effect of over 50% in size. Also: potency is read from the fitted curve at half-maximal effect. The method, boiled down: (§3)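 HepG2 cells were seeded at 600 cells/well together with NanoLuc luciferase and a cell-permeant prosubstrate, preincubated 5 h at 37 C/5% CO2, then pin-dosed with compounds in DMSO. Nonlytic luminescence from viable cells was read at each time point.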
For orientation: In qHTS, concentration-response curves come from the screen itself.

Assay [6] can be described thus: qHTS RealTime-Glo MT Cell Viability Assay in HEK293 cells - 24 hour (AID 1224886). Also: nearly all actives have a fitted effect of over 50% in size. Also: potency is read from the fitted curve at half-maximal effect. The method, boiled down: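 HEK293 cells were seeded at 600 cells/well together with NanoLuc luciferase and cell-permeant prosubstrate, preincubated 5 h at 37 C/5% CO2, then given compound in DMSO by pintool. Luminescence from viable-cell prosubstrate reduction was read repeatedly over 40 h.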

Assay [7] in a line: qHTS RealTime-Glo MT Cell Viability Assay in HEK293 cells - 8 hour (AID 1224887). Also: nearly all actives have a fitted effect of over 50% in size. Also: potency is read from the fitted curve at half-maximal effect. Put shortly:
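600 cells/well were plated with the nonlytic NanoLuc/prosubstrate reagent, pre-incubated 5 h, then given 23 nL of compound in DMSO. Incubation at 37 C for 40 h, with luminescence from viable-cell-reduced substrate read repeatedly from 0 h.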

The nature of assay [8]: A CellTox Green Cytotoxicity Assay to monitor cytotoxicity in HEK293 cells - 16 hour (AID 1224888). Also: nearly all actives have a fitted effect of over 35% in size. Put shortly: as §1
A short description of assay [9]: qHTS RealTime-Glo MT Cell Viability Assay in HepG2 cells - 0 hour (AID 1224889). Also: nearly all actives have a fitted effect of over 50% in size. Put shortly:
as §3

Assay [10] can be described thus: A CellTox Green Cytotoxicity Assay to monitor cytotoxicity in HepG2 cells - 8 hour (AID 1224890). Also: nearly all actives have a fitted effect of over 45% in size. The method, boiled down:
as §2

The structures appear in SMILES notation. “And” between values parts separate entries of the source, which are not always exact repeats. Identical values can stand only once. Inconclusive results are not listed. More than one record can exist for a structure, and the calls need not agree. The source made the active and inactive calls. Calls follow the shape of the dose curve; as a rule, active = well fitted curve in the direction sought with a large enough effect in the repeat runs; inconclusive = weak or mixed curves; inactive = no such curve, though single readings can be large; an effect the other way counts as inactive or inconclusive.

Consider `CN1C[C@H](C(=O)N[C@]2(C)O[C@@]3(O)[C@@H]4CCCN4C(=O)[C@H](Cc4ccccc4)N3C2=O)C=C2c3cccc4[nH]cc(c34)C[C@H]21`, for which the Potency entry in assay [1], in assay [2], in assay [3], in assay [4], in assay [6] and in assay [7] was “inactive” in each case. The Potency entry in [8] and in assay [10] was “inactive” in each case. Further, the Potency in assay [5] was 19.6 µM (active). Besides, the outcome in assay [9] was inactive.

With `c1ccc2sc(SNC3CCCCC3)nc2c1`, the Potency entry in assay [1], in assay [2], in [3], in assay [4], in [5] and in assay [6] was “inactive” in each case. The Potency entry in assay [7], in [8] and in assay [10] was “inactive” throughout. The result in assay [9] was inactive.

Regarding `N#CC(C#N)=Cc1ccc(O)c(O)c1`, the Potency result in [1], in assay [3], in [4], in [5], in assay [6] and in assay [7] was “inactive” throughout. Also, the Potency result in assay [8] and in assay [10] was “inactive” throughout. Also, the Potency in assay [2] was 23.9 µM (active). Moreover, the molecule was classed as inactive in [9].

As for `Clc1ccccc1`, the Potency entry in assay [1], in [2], in [3], in assay [4], in assay [5] and in [6] was “inactive” each time. Moreover, the Potency entry in [7], in assay [8] and in [10] was “inactive” throughout. For the same molecule, the molecule was called inactive in assay [9].

Regarding `CN[C@@H](C)[C@H](O)c1ccccc1`, the Potency result in assay [1], in assay [2], in assay [3], in assay [4], in assay [5] and in [6] was “inactive” in each case. For the same molecule, in assay [8], the Potency entry is “inactive”. For the same molecule, the outcome in assay [9] was inactive.

With `O=S(=O)(c1ccccc1)c1ccccc1`, the Potency result in assay [1], in assay [2], in assay [3], in assay [4], in [5] and in assay [6] was “inactive” each time. The Potency result in assay [8] was “inactive”. Also, the call in assay [9] was inactive.

Consider `O=P(OCC(Br)CBr)(OCC(Br)CBr)OCC(Br)CBr` (stereo unspecified), for which the Potency entry in assay [1], in assay [2], in assay [3], in [4], in [5] and in assay [8] was “inactive” each time. Also, the Potency entry in assay [10] was “inactive”. Also, in [6], the Potency was 27.9 µM (active). Moreover, in assay [9], the molecule was classed as inactive.

On to `CCNC(=O)NC(=O)/C(C#N)=N/OC`, for which the Potency entry in assay [1], in assay [2], in assay [3], in [4], in [5] and in assay [6] was “inactive” in each case. The Potency result in assay [8] is “inactive”. In addition, in assay [9], the call was inactive.

`CC1(C)CC(=O)CC(C)(C)N1[O]`: the Potency result in [1], in assay [2], in assay [3], in assay [4], in [5] and in assay [6] was “inactive” throughout. Also, the Potency entry in assay [8] and in assay [10] was “inactive” in each case. In addition, the molecule was called inactive in [9].

As for `C[Si](Cn1cncn1)(c1ccc(F)cc1)c1ccc(F)cc1`, the Potency result was “inactive and 54.9 µM (active)” in assay [1]; 50.6 µM (active) and 49 µM (active) in assay [3]; 25.4 µM (active) and 21.9 µM (active) in assay [6]. The Potency entry in assay [2], in assay [4], in assay [5], in assay [8] and in assay [10] was “inactive” in each case. For the same molecule, the result in [9] was inactive.

Regarding `CC(Cl)C(=O)O` (stereo unspecified), the Potency entry in [1], in assay [2], in assay [3], in [4], in assay [5] and in assay [6] was “inactive” throughout. Moreover, the Potency result in assay [8] was “inactive”. Besides, in assay [9], the outcome was inactive.

In the case of `CC(C)(C)NCC(O)c1ccccc1Cl` (stereo unspecified), the Potency entry in assay [1], in [2], in [3], in assay [4], in [5] and in assay [6] was “inactive” each time. Besides, the Potency entry in [8] and in [10] was “inactive” in each case. Further, in assay [9], the result was inactive.

`OCCCl`: the Potency entry in [1], in assay [2], in [3], in assay [4], in assay [5] and in assay [6] was “inactive” throughout. Further, the Potency entry in [8] and in assay [10] was “inactive” in each case. In addition, the molecule was called inactive in [9].

As for `CC(C)C1(C)N=C(c2ncccc2C(=O)O)NC1=O` (stereo unspecified), the Potency entry in assay [1], in assay [2], in [3], in assay [4], in assay [5] and in [6] was “inactive” throughout. For the same molecule, the Potency result in assay [8] was “inactive”. Also, the outcome in [9] was inactive.

On to `CCOP(=S)(S)OCC`, for which the Potency entry in assay [1], in assay [2], in [3], in assay [4], in assay [5] and in [6] was “inactive” throughout. Moreover, the Potency entry in [8] was “inactive”. In addition, the outcome in assay [9] was inactive.

As for `CCc1ccccc1N`, the Potency entry in assay [1], in assay [2], in [3], in assay [4], in assay [5] and in assay [6] was “inactive” each time. The Potency entry in [7], in assay [8] and in [10] was “inactive” throughout. Further, the molecule was classed as inactive in assay [9].

For the molecule `c1ccc2c(c1)sc1ccccc12`, the Potency entry in assay [1], in assay [2], in [3], in [4], in assay [5] and in [6] was “inactive” throughout. For the same molecule, the Potency entry in [8] was “inactive”. Besides, the molecule was classed as inactive in assay [9].

For the molecule `CCCCC(CC)CO[N+](=O)[O-]` (stereo unspecified), the Potency entry in [1], in [2], in assay [3], in [4], in assay [5] and in [6] was “inactive” in each case. Also, the Potency result in assay [7], in [8] and in assay [10] was “inactive” throughout. Moreover, in assay [9], the molecule was classed as inactive.

As to `CCOC(=O)C1OC1(C)c1ccccc1` (stereo unspecified), the Potency entry in [1], in assay [2], in assay [3], in [4], in assay [5] and in [6] was “inactive” each time. The Potency entry in assay [7], in assay [8] and in assay [10] was “inactive” each time. For the same molecule, the molecule was classed as inactive in assay [9].

Consider `O=C(O)C(F)(F)C(F)(F)C(F)(F)C(F)(F)C(F)(F)F`, for which the Potency entry in assay [1], in assay [2], in assay [3], in [4], in [5] and in [6] was “inactive” in each case. For the same molecule, the Potency entry in assay [7], in assay [8] and in assay [10] was “inactive” in each case. In addition, the molecule was called inactive in [9].

Consider `CCCCNC(=O)OCC#CI`, for which the Potency in assay [1] was 54.9 µM (active); in assay [3] it was 54.9 µM (active); in [5], 10.9 µM (active) and 4.9 µM (active); in assay [6], 21.8 µM (active) and 21.9 µM (active); in assay [7], 24.5 µM (active). In addition, the Potency result in assay [2], in assay [4], in assay [8] and in assay [10] was “inactive” throughout.

For `COc1ccc2c(c1OC)C(=O)O[C@H]2[C@@H]1c2cc3c(cc2CCN1C)OCO3`, the Potency result in assay [1], in [2], in assay [3], in assay [4], in [5] and in [6] was “inactive” throughout. Moreover, the Potency entry in [7], in [8] and in [10] was “inactive” throughout. Also, the result in assay [9] was inactive.

For the molecule `CCOP(=S)(OCC)SCSc1cc(Cl)ccc1Cl`, the Potency entry in assay [1], in assay [2], in [3], in assay [4], in assay [5] and in assay [6] was “inactive” throughout. Further, the Potency result in [7], in [8] and in [10] was “inactive” each time. Also, the molecule was classed as inactive in [9].

Consider `Nc1ccccc1C(=O)OCCc1ccccc1`, for which the Potency in assay [1] is 21.9 µM (active); in [3], 21.9 µM (active); in [4], “inactive and 34.7 µM (active)”; in assay [6] it was 21.9 µM (active); in assay [7] it was 21.9 µM (active). Further, the Potency entry in assay [2] and in assay [5] was “inactive” in each case. The result in assay [9] was inactive.

On to `C=C(Cl)Cl`, for which the Potency result in assay [1], in assay [2], in assay [3], in assay [4], in assay [5] and in assay [6] was “inactive” in each case. Also, the Potency entry in [8] and in assay [10] was “inactive” throughout. For the same molecule, in assay [9], the result was inactive.

Regarding `Nc1ccccc1C(=O)OCC(O)CO` (stereo unspecified), the Potency entry in assay [1], in [2], in assay [3], in assay [4], in assay [5] and in assay [6] was “inactive” in each case. In addition, the Potency entry in assay [8] and in assay [10] was “inactive” throughout. Further, the result in assay [9] was inactive.

(Values after PubChem BioAssay (Tox21).)
